Results on 22 compounds are retold here after PubChem BioAssay.

Assay [1] is described as follows: human hepatoma cell viability loss – ATP luminescence, cytotoxicity control for P. falciparum antimalarial project, primary screen (AID 2303;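 active = inhibition above 50%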;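 note: 0% = DMSO wells and 100% = digitonin-killed cells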). The note with it: HepG2 viability, 24-48 h, at 10 µM, hits give high values.
Assay [2] addresses L-lactate dehydrogenase (Plasmodium falciparum (isolate CDC / Honduras)) (UniProt Q27743). Briefly: PfLDH activity inhibition – cell lysate, 3D7 strain, counter-screen for P. falciparum growth inhibition project (AID 2304).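 Note: 0% = vehicle and 100% = reference inhibitor.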 To be noted: P. falciparum 3D7 crude extract, LDH APAD/NBT absorbance; at 2 µM; hits give high values.
The nature of assay [3]: inhibition of 3D7 malaria parasite growth – strain 3D7 (AID 2306).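 Note: 0% = DMSO wells and 100% = chloroquine plus artemisinin control wells.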 To be noted: P. falciparum 3D7 erythrocytic growth, LDH absorbance, 72 h; at 2 µM; hits give high values.
Assay [4] has as its target Calcium-dependent protein kinase 1 (Plasmodium falciparum (isolate 3D7)) (UniProt P62344). Briefly: PfCDPK1 kinase inhibitors, biochemical, TCAMS library (AID 1159585; cut-off not given, nearly all actives have IC50 up to about 0.98 µM;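 note: inhibitors leave more ATP so luminescence rises with inhibition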). The note with it: recombinant PfCDPK1, Kinase-Glo ATP depletion luminescence. For orientation: Kinase-Glo reads ATP consumption through a luciferase reaction.
Assay [5] has as its target Plasmodium falciparum protein kinase 6 (PK6, PF3D7_1337100) (UniProt Q8IDW1). Briefly: PfPK6 kinase inhibitors, biochemical, TCAMS library (AID 1159586). The note with it: recombinant PfPK6, Kinase-Glo ATP depletion luminescence.
The target of assay [6] is Protein kinase 7 (PK7), Plasmodium falciparum 3D7 (PF3D7_0213400) (UniProt Q7YTF7). Put plainly: inhibition of Plasmodium PK7 catalytic activity – biochemical, TCAMS antimalarial set, Kinase-Glo luminescence (AID 1159587). The note with it: recombinant PfPK7, Kinase-Glo ATP depletion luminescence.
In assay [7] the target is Calcium-dependent protein kinase 4 (Plasmodium falciparum (isolate 3D7)) (UniProt Q8IBS5). Briefly: PfCDPK4 kinase inhibitors, biochemical, TCAMS library (AID 1159588; cut-off not given, nearly all actives have IC50 up to about 0.91 µM). To be noted: recombinant PfCDPK4, Kinase-Glo ATP depletion luminescence.
Assay [8] is described as follows: antimalarial activity against Dd2 strain (AID 2302;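 active = growth inhibition above 50% at the single 2 µM test dose, taken to imply half-maximal potency below 2 µM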;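 note: 0% = DMSO untreated growth and 100% = chloroquine plus artemisinin killed control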). To be noted: P. falciparum Dd2 in RBCs, LDH growth readout, 72 h; at 2 µM; hits give high values.

A number with no mark means an inactive call. For some of these results: Entries with a potency or affinity are not part of this list. Active and inactive are the calls of the source. Unless noted, the rule behind the calls is not given here.

A word on the inhibition: it is the drop in the measured response relative to a control, in per cent.

Plasmodium falciparum protein kinase 6 (PK6, PF3D7_1337100), sequence (Q8IDW1 1-305): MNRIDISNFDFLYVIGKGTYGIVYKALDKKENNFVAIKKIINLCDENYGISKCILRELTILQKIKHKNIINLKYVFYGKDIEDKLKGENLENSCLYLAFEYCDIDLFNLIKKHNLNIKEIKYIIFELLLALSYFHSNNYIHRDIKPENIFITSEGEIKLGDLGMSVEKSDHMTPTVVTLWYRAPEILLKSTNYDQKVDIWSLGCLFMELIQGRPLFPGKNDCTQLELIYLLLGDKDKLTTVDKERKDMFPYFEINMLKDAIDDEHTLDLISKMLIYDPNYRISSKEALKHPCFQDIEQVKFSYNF
Protein kinase 7 (PK7), Plasmodium falciparum 3D7 (PF3D7_0213400), sequence (Q7YTF7 1-343): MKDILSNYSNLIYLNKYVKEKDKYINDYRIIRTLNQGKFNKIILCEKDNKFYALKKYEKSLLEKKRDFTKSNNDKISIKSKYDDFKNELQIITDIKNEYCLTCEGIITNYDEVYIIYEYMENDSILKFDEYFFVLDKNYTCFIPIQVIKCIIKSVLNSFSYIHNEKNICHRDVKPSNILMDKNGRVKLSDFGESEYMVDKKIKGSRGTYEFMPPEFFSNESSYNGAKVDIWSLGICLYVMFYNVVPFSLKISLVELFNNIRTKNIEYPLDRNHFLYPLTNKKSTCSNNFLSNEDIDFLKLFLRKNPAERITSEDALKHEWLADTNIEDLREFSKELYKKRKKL
L-lactate dehydrogenase (Plasmodium falciparum (isolate CDC / Honduras)), sequence (Q27743 whole entry, looked up): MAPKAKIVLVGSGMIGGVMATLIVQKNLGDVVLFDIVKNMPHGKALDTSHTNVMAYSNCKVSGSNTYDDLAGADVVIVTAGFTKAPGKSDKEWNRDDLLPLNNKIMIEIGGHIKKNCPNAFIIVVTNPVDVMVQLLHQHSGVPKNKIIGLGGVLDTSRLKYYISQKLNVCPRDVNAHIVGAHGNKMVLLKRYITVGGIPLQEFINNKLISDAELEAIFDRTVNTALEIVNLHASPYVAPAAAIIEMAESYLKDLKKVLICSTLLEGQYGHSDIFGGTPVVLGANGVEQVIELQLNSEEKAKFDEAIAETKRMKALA
Calcium-dependent protein kinase 1 (Plasmodium falciparum (isolate 3D7)), sequence (P62344 whole entry, looked up): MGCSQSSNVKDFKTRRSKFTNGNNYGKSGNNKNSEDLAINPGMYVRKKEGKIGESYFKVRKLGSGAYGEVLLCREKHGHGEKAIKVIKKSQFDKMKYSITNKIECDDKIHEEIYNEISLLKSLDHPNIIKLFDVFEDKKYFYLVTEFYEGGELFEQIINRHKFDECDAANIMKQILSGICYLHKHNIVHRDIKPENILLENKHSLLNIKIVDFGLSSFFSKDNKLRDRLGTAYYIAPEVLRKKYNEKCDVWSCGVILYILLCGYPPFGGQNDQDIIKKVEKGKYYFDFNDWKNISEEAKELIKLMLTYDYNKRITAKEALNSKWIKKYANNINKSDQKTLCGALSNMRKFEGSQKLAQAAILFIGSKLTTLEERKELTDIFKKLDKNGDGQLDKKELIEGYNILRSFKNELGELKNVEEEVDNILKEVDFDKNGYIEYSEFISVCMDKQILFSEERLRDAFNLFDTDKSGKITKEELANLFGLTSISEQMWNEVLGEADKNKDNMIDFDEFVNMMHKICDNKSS
Calcium-dependent protein kinase 4 (Plasmodium falciparum (isolate 3D7)), sequence (Q8IBS5 whole entry, looked up): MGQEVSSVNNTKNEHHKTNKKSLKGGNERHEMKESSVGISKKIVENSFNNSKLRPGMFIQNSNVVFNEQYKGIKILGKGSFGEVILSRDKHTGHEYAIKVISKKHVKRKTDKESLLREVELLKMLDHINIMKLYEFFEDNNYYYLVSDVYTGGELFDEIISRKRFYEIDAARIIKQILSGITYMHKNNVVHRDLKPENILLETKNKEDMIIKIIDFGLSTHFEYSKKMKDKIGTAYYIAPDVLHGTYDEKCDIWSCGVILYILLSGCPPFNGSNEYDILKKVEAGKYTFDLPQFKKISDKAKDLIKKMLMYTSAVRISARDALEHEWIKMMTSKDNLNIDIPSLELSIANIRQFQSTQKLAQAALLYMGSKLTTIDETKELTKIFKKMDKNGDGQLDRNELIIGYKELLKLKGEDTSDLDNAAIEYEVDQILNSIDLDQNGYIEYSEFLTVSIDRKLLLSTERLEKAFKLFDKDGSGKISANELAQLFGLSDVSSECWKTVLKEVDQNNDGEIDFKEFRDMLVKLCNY

In the case of `O=C(Nc1ccc(C(F)(F)F)cc1)c1cc(Cl)cc2[nH]c(C(F)(F)F)nc12`, the figures for the inhibition in assay [1] and in assay [2] were 86% (active) and -1%, respectively. For the same compound, the growth inhibition in assay [3] is 102% (active). Also, the result in assay [4], in assay [5], in assay [6] and in assay [7] was inactive.

`NS(=O)(=O)c1cccc(N=Cc2c(O)[nH]c3ccc(S(=O)(=O)Cc4c(Cl)cccc4Cl)cc23)c1`: the values for the growth inhibition in assay [8] and in assay [3] were 99% (active) and 92% (active), respectively. The figures for the inhibition in assay [1] and in assay [2] were 1% and 4%, respectively. Also, the result in assay [4], in assay [5] and in assay [6] was inactive.

As for `Cn1cccc1C(=O)Nc1cccc(-c2nn3ccccc3c2-c2ccnc(Nc3ccc4c(c3)OCCO4)n2)c1`, the figures for the growth inhibition in assay [8] and in assay [3] were 27% and 95% (active), respectively. In addition, the inhibition in assay [1] was 12%; in assay [2] it was 4%. Besides, the outcome in assay [4], in assay [5] and in assay [6] was inactive.

As for `O=c1c2cccnc2sn1-c1ccccc1`, the inhibition in assay [2] is 0%. The result in assay [4], in assay [5], in assay [6] and in assay [7] was inactive.

For `O=C(Nc1ccccc1)Nc1cccc(-c2nn3c(OCCN4CCCC4)cccc3c2-c2ccncc2)c1`, the growth inhibition in assay [8] was 98% (active); in assay [3] it was 102% (active). The inhibition in assay [1] is 30%; in assay [2], 4%. Moreover, the outcome in assay [4], in assay [5] and in assay [6] was inactive.

In the case of `CN(c1ccc(NC(=O)Nc2cc(C(F)(F)F)ccc2F)cc1)c1ccnc(NCCN2CCOCC2)n1`, the growth inhibition was 73% (active) in assay [8] and 97% (active) in assay [3]. The inhibition in assay [1] was 67% (active); in assay [2], -2%. For the same compound, the outcome in assay [4], in assay [6] and in assay [7] was inactive.

Regarding `CCN(CC)CCCN(C(=O)Nc1cc(F)cc(F)c1)c1nc(-c2ccc(F)cc2)cs1`, the inhibition in assay [1] is 27%; in assay [2], 0%. In addition, in assay [3], the growth inhibition was 82% (active). Further, the outcome in assay [4], in assay [5], in assay [6] and in assay [7] was inactive.

On to `COc1ccc(CN2CCN(CC(=O)Nc3cc(Cl)ccc3-n3cncn3)CC2)cc1F`, for which the inhibition in assay [1] is 0%; in assay [2], -1%. In addition, the growth inhibition in assay [3] is 93% (active). Further, the outcome in assay [4], in assay [5], in assay [6] and in assay [7] was inactive.

With `COc1c(C2CCN(CCCCNC(=O)C=Cc3ccccc3C(F)(F)F)CC2)ccc2c1CCCC2`, the inhibition in assay [1] is 98% (active); in assay [2], -3%. Further, the growth inhibition in assay [3] is 96% (active). Moreover, the result in assay [4], in assay [5], in assay [6] and in assay [7] was inactive.

Regarding `CCN(CC)CCNC(=O)c1ccc(N=Cc2c(O)[nH]c3ccc(S(=O)(=O)Cc4c(Cl)cccc4Cl)cc23)cc1`, the growth inhibition in assay [8] is 56% (active); in assay [3], 100% (active). Moreover, the results for the inhibition in assay [1] and in assay [2] were 25% and 3%, respectively. Besides, the result in assay [4], in assay [5] and in assay [6] was inactive.

In the case of `COc1ccc(CCN2CC[C@H](CNc3nc(-c4ccccc4)nc4ccccc34)C2)cc1S(N)(=O)=O`, the inhibition is 54% (active) in assay [1] and -4% in assay [2]. For the same compound, the growth inhibition in assay [3] is 85% (active). The outcome in assay [4], in assay [5], in assay [6] and in assay [7] was inactive.

On to `O=C(c1ccccc1)N1CCC[C@](CCCN2CCN(c3ccccc3O)CC2)(c2ccc(Cl)c(Cl)c2)C1`, for which the inhibition was 16% in assay [1] and -3% in assay [2]. The growth inhibition in assay [3] is 80% (active). Besides, the result in assay [4], in assay [5], in assay [6] and in assay [7] was inactive.

In the case of `Clc1ccc(C=NNc2ccnc3cc(Cl)ccc23)cc1`, the inhibition in assay [2] is -3%. Also, the result in assay [4], in assay [5], in assay [6] and in assay [7] was inactive.

Regarding `CCc1cc2c3c(N)nc(N)nc3ccc2n1C(C)(C)C`, in assay [2], the inhibition was -11%. The growth inhibition in assay [3] is 99% (active). Moreover, the outcome in assay [4], in assay [5], in assay [6] and in assay [7] was inactive.

Turning to `NS(=O)(=O)c1cccc(Nc2nccc(-c3cnn4ncccc34)n2)c1`, the growth inhibition in assay [8] and in assay [3] was 89% (active) each time. Besides, the figures for the inhibition in assay [1] and in assay [2] were 39% and 0%, respectively. Besides, the outcome in assay [4], in assay [6] and in assay [7] was inactive.

For `CN(c1ccc2c(c1)nc(NCc1ccccc1)n2C)c1ccnc(Nc2ccc(CS(C)(=O)=O)cc2)n1`, the figures for the growth inhibition in assay [8] and in assay [3] were 69% (active) and 94% (active), respectively. For the same compound, the figures for the inhibition in assay [1] and in assay [2] were 61% (active) and 4%, respectively. Besides, the result in assay [4], in assay [6] and in assay [7] was inactive.

`Cc1nc2ccccc2n1C1C[C@H]2CC[C@@H](C1)N2CCC1(c2ccccc2)CCN(C(=O)Nc2ccc(C(F)(F)F)cc2)CC1` (stereo not given in full): the inhibition in assay [2] is -2%. For the same compound, the outcome in assay [4], in assay [5], in assay [6] and in assay [7] was inactive.

Take `COc1cccc(-c2cc3c(NCc4ccncc4)nccc3s2)c1`: the inhibition in assay [1] is 0%; in assay [2], -2%. Also, the growth inhibition in assay [3] was 87% (active). The result in assay [4], in assay [5], in assay [6] and in assay [7] was inactive.

For the compound `CCn1c(-c2nonc2N)nc2c(-c3cc4ccccc4s3)ncc(C(=O)N3CCC(N)C3)c21` (stereo not given), the growth inhibition in assay [8] is 66% (active); in assay [3], 98% (active). The figures for the inhibition in assay [1] and in assay [2] were 99% (active) and 5%, respectively. In addition, the result in assay [4], in assay [5] and in assay [6] was inactive.

Regarding `CCS(=O)(=O)c1ccc(OC)c(Nc2nccc(-c3c(-c4cccc(NC(=O)c5c(F)cccc5F)c4)nn4ncccc34)n2)c1`, the growth inhibition in assay [8] is 88% (active); in assay [3], 87% (active). Further, the inhibition in assay [1] was 27%; in assay [2], -5%. Besides, the result in assay [4], in assay [5] and in assay [6] was inactive.

`COc1cc(Nc2nccc(-c3c(-c4cccc(NC(=O)c5c(F)cccc5F)c4)nn4ncccc34)n2)cc(OC)c1OC`: the growth inhibition in assay [8] was 97% (active); in assay [3], 98% (active). Besides, the inhibition is 96% (active) in assay [1] and 1% in assay [2]. In addition, the outcome in assay [4], in assay [5] and in assay [6] was inactive.

Regarding `CCN(CC)CCCC(C)Nc1nc(C=Cc2ccc(Br)cc2)nc2cc(Cl)ccc12` (stereo not given), the inhibition in assay [2] is -6%. In addition, the outcome in assay [4], in assay [5], in assay [6] and in assay [7] was inactive.
